Results taken from PubChem BioAssay (NCI).
Compounds without any hit were thinned out: in the full panel of roughly 83,000, 20% have a hit.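 Testing used 96-well plates and a 48-hour single-concentration exposure. Example: -40 means 40% of the starting cells died.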 Unmarked numbers belong to inactive results. Active and inactive are the calls of the source. How the source made its calls: active means growth percent below 10; inactive means the rest.

Assays:
Assay in all cases: NCI-60 one-dose screen, 48 h (100 = growth as untreated, 0 = no growth, -100 = all killed)
Settings in all cases: 10 µM
[1] = test system: NCI-H23 lung
[2] = test system: NCI-H226 lung
[3] = test system: NCI-H322M lung
[4] = test system: HOP-62 NSCLC
[5] = test system: NCI-H460 lung
[6] = test system: NCI-H522 lung
[7] = test system: A549/ATCC NSCLC
[8] = test system: 786-0 renal
[9] = test system: COLO 205 colon
[10] = test system: DU-145 prostate
[11] = test system: K-562 leukemia
[12] = test system: MALME-3M melanoma
[13] = test system: MDA-MB-231 breast
[14] = test system: RXF 393 renal
[15] = test system: SF-268 CNS
[16] = test system: SF-295 CNS
[17] = test system: SF-539 CNS
[18] = test system: UACC-257 melanoma
[19] = test system: M14 melanoma
[20] = test system: HCT-15 colon

Row | Structure (SMILES) | growth [1] [%] | growth [2] [%] | growth [3] [%] | growth [4] [%] | growth [5] | growth [6] | growth [7] | growth [8] | growth [9] | growth [10] [%] | growth [11] | growth [12] | growth [13] | growth [14] | growth [15] [%] | growth [16] | growth [17] | growth [18] | growth [19] | growth [20]
1 | CCN1CCN(c2nc3ccccc3c3c(=O)c4ccccc4sc23)CC1 | 64.2 | 49.5 | 68.4 | 39.4 | 20% | 35.4% | 31% | 47% | 10.7% | 33 | 12.8% | 52.5% | -2.38% (active) | 29.8% | 45.6 | 24.6% | 48% | 73.9% | -18.5% (active) | 31.8%
2 | COc1ccc(-c2nn(-c3cccc(NC(=O)Nc4ccccc4)c3)cc2-c2ccncc2)cc1Cl | 42.6 | 70.6 | 39.5 | 46 | 4.93% (active) | 5.77% (active) | -4.41% (active) | 42.2% | -50.6% (active) | 50.1 | 10.4% | 17.9% | -9.47% (active) | -59.3% (active) | 27.9 | -7.17% (active) | -59.1% (active) | -32.9% (active) | 9.94% (active) | 16.6%
3 | N#CC1=C(Nc2ccccc2Cl)SC(c2ccccc2O)NC1=O (stereo not given) | 112 | 120 | 114 | 115 | 121% | 1.13% (active) | 56.4% | 114% | 121% | 117 | 102% | 116% | 113% | 121% | 112 | 113% | 99.6% | 37.1% | 109% | 119%
4 | c1ccc(CSc2nnc3c4c5c(sc4nc(-c4cccnc4)n23)CCCCCC5)cc1 | 54.7 | 67.1 | 99.7 | 91.3 | 19.3% | 6.26% (active) | 36.8% | 73.6% | 20.5% | 56.4 | 21.7% | 16.2% | 71.4% | 83.3% | 57 | 45.1% | 79.7% | 35% | 45% | 94.2%
5 | COc1ccc(-c2csc(NC(=O)CSc3nc(C)c(-c4ccccc4)n3Nc3ccccc3)n2)cc1 | 21.8 | 63.8 | 69.8 | 71.1 | 43.2% | 58.2% | 36.6% | 53.3% | 66.6% | 65.3 | 24.8% | 60.4% | 65.8% | 63.9% | 44.7 | -9.42% (active) | 72.7% | 89.3% | 50.4% | 44.2%
6 | CCN1Cc2c(/C=C/c3ccccc3)nc3ccc(OC)cc3c2N(c2cccc(Cl)c2)C1 | 59.1 | 92 | 90.7 | 107 | 71.7% | 63.7% | 33.6% | 72.3% | 81.8% | 112 | 51.1% | 95.9% | 74% | 107% | 102 | 92.8% | 75.1% | 41.5% | 78.4% | 57.8%
7 | O=S(=O)(NCCNc1nccc(-c2c(-c3ccc(F)cc3)nc3sccn23)n1)c1ccc2ccccc2c1 | 90.8 | 92.7 | 73 | 88.5 | 55% | 75.5% | 43.8% | 89.4% | 57.4% | 78.8 | 54.6% | 81.2% | 98.3% | 91.3% | 68.3 | 68.2% | 104% | 71% | 82.9% | 76.4%
8 | CCCCCCc1cc(N=Nc2ccc(S(=O)(=O)Nc3cc(C)nc(C)n3)cc2)c(O)cc1O | 102 | 98 | 93.5 | 107 | 110% | 90.1% | 106% | 102% | 103% | 114 | 93.8% | 93.1% | 111% | 118% | 110 | 98.7% | 97.1% | 102% | 94.2% | 103%
9 | CC1(C)Cc2c(sc3ncn4nc(-c5ccc(O)cc5)nc4c23)CO1 | 90.9 | 57.9 | 90.4 | 79.2 | 63.2% | 53.5% | 63% | 74.9% | 114% | 76.1 | 76.8% | 68.2% | 70.5% | 66.3% | 64.1 | 76.2% | 75.1% | 89.7% | 86.6% | 75.1%
10 | CCCCCCCCCCCCCCCCCCOCC(COCCOCC[N+]1(CCCCCC(=O)[O-])CCCC1)Oc1ncccn1 (stereo not given) | 46.5 | 56 | 101 | 21.3 | 23.7% | 12.9% | 51.2% | 52.8% | -17.2% (active) | 77.6 | 19.8% | 82.9% | 51.9% | 28.3% | 32.6 | 26.9% | 36.8% | 45.5% | 30% | 56.3%
11 | Nc1nc(N)c2c(ccc3nccc32)[nH]1 | 50 | 123 | 61 | 74.8 | 20% | 37.9% | 2.16% (active) | 35.8% | 71.4% | 62.2 | 16.6% | 58.7% | 73.5% | 56.5% | 46.6 | 34.4% | 57.9% | -9.73% (active) | 28.7% | 46.9%
12 | COc1cc(Cl)cc(-c2nn(-c3cccc(NC(=O)c4ccc(N5CCOCC5)c(C(F)(F)F)c4)c3)cc2-c2ccncc2)c1 | 79 | 64.2 | 89.6 | 52.2 | 29.3% | 52.7% | 45.5% | 43.1% | 52.7% | 93.3 | 4.03% (active) | 57.9% | 11.4% | 12.4% | 67.3 | 2.6% (active) | 52.1% | 63.6% | 56.7% | 17.3%
13 | Cc1cn(C2CCCCO2)c(=O)nc1NO (stereo not given) | 93.4 | 115 | 110 | 110 | 107% | 104% | 104% | 103% | 120% | 113 | 101% | 137% | 106% | 119% | 103 | 106% | 96.1% | 106% | 113% | 100%
14 | COc1ccc(Nc2nc3ccc(NC(=O)NC4CCCCC4)cc3[nH]c2=O)cc1 | 94.1 | 94.5 | 96.1 | 83.9 | 102% | 87.3% | 89.5% | 72.7% | 112% | 107 | 77.1% | 102% | 70.8% | 48.1% | 91.4 | 82.6% | 68.8% | 90.4% | 103% | 83.2%
15 | CCC(=O)N1C/C(=C/c2ccc(OC)cc2)C(=O)/C(=C/c2ccc(OC)cc2)C1 | 63.9 | 29.5 | 111 | 20.5 | 61.4% | 20.6% | 32% | 4.83% (active) | 27.2% | 18.7 | 1.72% (active) | -9.29% (active) | 19.4% | -66.7% (active) | 24 | -5.17% (active) | 54.7% | 43.4% | -16.5% (active) | 4.21% (active)
16 | CC/C(=C(/c1ccc(OCCN(C)C)cc1)c1ccc(OC(=O)CCCCCCCCC(=O)c2c(C)[nH]c(/C=C3\N=C(c4ccc[nH]4)C=C3OC)c2C)cc1)c1ccccc1 | 88 | 52.6 | 77 | 75.9 | 46.9% | 54.5% | 50% | 63.9% | 88% | 67.6 | 33.5% | 68.1% | 11.2% | 69.1% | 71.7 | 89% | 83.4% | 90.5% | 38.6% | 58%
